According to PubChem BioAssay AID588849 (Broad Institute, 2011):
Measured potencies and affinities stand elsewhere. Calls of active or inactive are those of the source. The rule behind the calls is not given here.

Target: CAAX prenyl protease 2 (Homo sapiens) (UniProt Q9Y256)
Test: inhibition of Ras-converting CAAX protease Rce1 – biochemical, yeast membranes, quenched-peptide fluorescence, cherry-pick, dose response (AID 588849)
Conditions: yeast membrane fractions expressing human Rce1, quenched-peptide fluorescence, 4 h; series mostly up to 10 µM

CAAX prenyl protease 2 (Homo sapiens), sequence (Q9Y256 whole entry, looked up): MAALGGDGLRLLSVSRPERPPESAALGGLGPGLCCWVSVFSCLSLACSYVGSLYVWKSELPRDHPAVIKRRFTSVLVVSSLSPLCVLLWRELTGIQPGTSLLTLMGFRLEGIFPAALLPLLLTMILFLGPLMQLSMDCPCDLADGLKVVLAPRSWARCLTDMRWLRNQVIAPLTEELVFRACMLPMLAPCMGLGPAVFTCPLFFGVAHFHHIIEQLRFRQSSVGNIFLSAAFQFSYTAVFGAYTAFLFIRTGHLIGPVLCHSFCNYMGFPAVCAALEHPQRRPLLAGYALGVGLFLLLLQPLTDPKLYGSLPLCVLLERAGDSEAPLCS

outcome, inactive:
NS(=O)(=O)c1ccc(NC(=O)/C=C/c2cn(-c3ccccc3)nc2-c2cccc(Cl)c2)cc1
COc1cccc2sc3ccc(C#CC4(O)CCCCC4)cc3c(=O)c12
Cc1cc(N2CCN(C(c3ccccc3)c3ccccc3)CC2)n2ncnc2n1
COC(=O)c1cnn2c3c(c(C)nc12)CCCC3
Cc1c(Cc2ccccc2)c(=O)oc2c(C)c(OCC(=O)N3CCC(C(=O)O)CC3)ccc12
O=C(C1CCC(=O)N(C2CC2)C1)N1CCN(c2ccccc2Cl)CC1 (stereo not drawn)
CCCCN(CC)CCNC(=O)c1cc2c(-c3ccc(Cl)cc3)nn(C)c2s1
CCSCCOC(=O)C1=C(C)NC(=O)NC1c1ccccc1 (stereo not drawn)
Cc1cccc(NS(=O)(=O)c2ccc(C)c(C(=O)OCC(=O)Nc3cc(C)on3)c2)c1
Nc1c(C(=O)NCc2ccccc2)sc2nc(N3CCOCC3)c3c(c12)CCCC3
O=C(O/N=C\c1ccc(N2CCCCC2)c([N+](=O)[O-])c1)c1cccc(C(F)(F)F)c1
COc1ccccc1N1CCN(c2ncc(C(=O)N3CCN(c4cccc(Cl)c4)CC3)c3ccccc23)CC1
COc1cc(-c2nc3ccccn3c2/N=C/c2cccc(OC)c2O)ccc1O
Cc1cc(N/N=C/c2ccc(O)c(C)c2O)nc(-c2ccccc2O)n1
CC1=NN(c2ccccc2)C(=O)/C1=C\c1ccc(Br)s1
O=C(COC(=O)c1ccccc1Cc1ccccc1)NC1CCS(=O)(=O)C1 (stereo not drawn)
Cc1cc(Cl)c2oc(C(=O)N3CCN(C(=O)c4ccco4)CC3)c(C)c2c1
CCCCNC(=O)c1cc2c(=O)n3cccc(C)c3nc2n(Cc2ccccc2)c1=N
N=c1c2c(ncn1Cc1ccco1)Oc1ccc3ccccc3c1C2c1ccccc1 (stereo not drawn)
Cc1ccc(NS(=O)(=O)c2ccc(NC(=O)N3CCCCC3)cc2)cc1
COc1cc(-c2nc3ccccn3c2/N=C/c2ccccc2)ccc1O
CCn1c(C)nc2c(=O)oc3ccccc3c21
O=C(c1cnc(Cl)c(Cl)c1)N1CCC(Cc2ccccc2)CC1
N#CC(/C(=N/S(=O)(=O)c1cccs1)c1ccccc1)c1nc2ccccc2[nH]1 (stereo not drawn)
CCN(CC)CCCNC(=O)CCc1c(C)n(CC)c2cc(-c3ccccc3OC)nn2c1=O
CCNC(=S)NNC(=O)CCn1cc(C)cn1
COC(=O)c1sccc1NC(=O)CSc1nnnn1-c1ccccc1C
CCCCCCSc1cc(-c2nc3cc(C)ccn3c2NCCCC)ccc1OC
Cc1cc(NC(=O)c2oc3ccccc3c2C)ccc1-n1cnnn1
CCCCOc1ccc(-c2cc(C(F)(F)F)c(C#N)c(SCC(=O)O)n2)cc1
O=C(NCC1CC1)c1ccc(Nc2nc3ccc(Br)cc3[nH]2)cc1
COc1ccc([N+](=O)[O-])cc1CSc1ccccn1
Cc1ccc(-c2c(C(=O)N/N=C/c3cccc(Cl)c3)nnn2-c2nonc2N)cc1
O=C(c1cnc2n(c1=O)CCS2)N1CCN(C(c2ccccc2)c2ccc(Cl)cc2)CC1 (stereo not drawn)
O=C(O)CCCC[C@@H]1SC[C@@H]2NC(=O)N[C@@H]21
CC(=O)NC(Cc1c[nH]c2ccccc12)C(=O)O (stereo not drawn)
CCCN(CCC)CCNC(=O)c1cc2c(-c3ccccc3F)nn(C)c2s1
O=S(=O)(c1ccccc1)c1cnn2c(C(F)(F)F)cc(-c3ccc(F)cc3)nc12
